Screening data: PubChem, National Center for Advancing Translational Sciences (NCATS)
Hits are enriched below; roughly 2.3% of the tested compounds scored in any of these assays.
Tau fluor cs – counter-screen for tau fibril formation inhibitors; Potency, µM (series often up to 57.7 µM); tau K18 P301L Alexa594 fluorescence, heparin fibrillization; AID 1463; hit rate 0.93% among 280,000; further: nearly all actives have a fitted effect of over 55% in size
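Human tau K18 P301L (15 uM unlabeled, 0.24 uM Alexa 594-labeled) in 100 mM sodium acetate pH 7 with 20 uM heparin, 6 hr at 37 C. ThT 30 uM added, 1 hr ambient; Alexa 594 FP and total fluorescence read at 555/632 nm.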
USP1 inh – blocks the human USP1/UAF1 deubiquitinase complex | O94782 | recombinant USP1/UAF1, Ub-Rhodamine cleavage fluorescence | hit rate 0.23% among 390,000 | Potency, µM (doses to about 57.1 µM), usual class: inhibitors; further: nearly all actives have a fitted effect of over 60% in size
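In this screen, compounds sit with the deubiquitinase complex (1nM) for 15 min at room temperature before Ub-Rho is added at 150nM final. Fluorescence rise is then followed for 6 reads every 60 seconds.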
Tau fibril FP – inhibitors of human tau fibril formation; hit rate 0.39% among 280,000; K18 P301L tau heparin fibrillization, Alexa594 FP, 6 h; Potency, µM (doses to about 57.7 µM), hits mostly inhibitors; further: nearly all actives have a fitted effect of over 55% in size
Target sequence (P10636 561-689 P618L limits assumed): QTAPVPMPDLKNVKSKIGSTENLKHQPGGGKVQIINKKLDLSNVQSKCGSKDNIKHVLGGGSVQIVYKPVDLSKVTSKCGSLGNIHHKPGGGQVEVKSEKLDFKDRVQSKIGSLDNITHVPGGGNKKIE
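Compound effects on tau fibrillization are measured by Alexa 594 fluorescence polarization (ex 555, em 632 nm). K18 P301L tau is used at 15 uM with 0.24 uM labeled tracer, and 20 uM heparin induces aggregation over 6 hr at 37 C.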
Tau fibril ThT – tau fibrillization inhibition (ThT binding) | hit rate 2.1% among 270,000 | recombinant tau K18 P301L (four-repeat tau fragment), heparin-induced fibrillization, ThT fluorescence | P10636 | Potency, µM (highest dose often 57.4 µM), hits mostly inhibitors | AID 1460; further: nearly all actives have a fitted effect of over 55% in size
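Aggregation was driven by heparin (20 uM final) acting on recombinant tau […] bearing P301L in 100 mM sodium acetate pH 7; fibrils were detected with Thioflavin T.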
FBPA coupling cs – counter-screen for Giardia aldolase inhibitors: coupling enzyme system; coupling enzyme system counterscreen, AmpLite Red fluorescence; activity change, negative = inhibition, % at 58.2 µM, hits read low; hit rate 0.67% among 290,000; AID 2472; in the data active means activity change below about -30%
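Activity here indicates interference with the coupling reaction, not aldolase inhibition. Compounds at 57.5 uM final met coupling enzymes for 10 min at RT; substrate and AmpLite Red detection followed, with a 525/598 nm fluorescence read after 20 min.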
Each line names hits and unclear results; the compound was inactive in the other large screens; [ ] = dose if it differs, or a comment. Unless noted, the call rests on the fitted dose curve; in most records, active means well fitted curve in the direction sought with a large enough effect; inconclusive means small, poorly fitted or top-dose-only effect, or another doubt; inactive means no such curve, though single readings can be large; an effect the other way counts as inactive or inconclusive.

CCCN(CCC)S(=O)(=O)c1ccc(C(=O)Nc2cccc(-c3nc4ccccc4[nH]3)c2)cc1	Tau fluor cs inconclusive, Tau fibril FP 25.1µM (no result: FBPA coupling cs)
C=CC(C)(C)c1c(O)c(CC=C(C)C)c(O)c2c(=O)c3ccc(O)c(O)c3oc12	none (no result: Tau fluor cs, Tau fibril FP, Tau fibril ThT, FBPA coupling cs)
O=C(/C=C/c1ccncc1)c1cc(Cl)ccc1O	Tau fluor cs inconclusive, Tau fibril ThT 28µM
Cc1ccsc1C1NC(=O)c2c(sc3c2CCCC3)N1 (configuration not stated)	Tau fibril FP inconclusive, Tau fibril ThT 3.16µM
CC(OC(=O)CCN=C1NS(=O)(=O)c2ccccc21)C(=O)Nc1ccc(S(N)(=O)=O)cc1 (configuration not stated)	none (no result: Tau fluor cs, Tau fibril FP, Tau fibril ThT, FBPA coupling cs)
Cc1ccc(F)cc1NC(=O)Cn1c(C)cc(C)c(C#N)c1=O	none (no result: FBPA coupling cs)
Cc1nnc(N2CCN(c3ccccc3F)CC2)c2c1nnn2Cc1ccc(F)cc1	none (no result: FBPA coupling cs)
O=C(Nc1ccc(F)cc1)c1cccnc1NCCc1ccccc1	Tau fluor cs inconclusive, Tau fibril FP 12.6µM
CCOC(=O)c1c(C)n(-c2ccc(C)cc2)c2c(C(C(C)=O)C(=O)O)c(Br)c(O)c(O)c12 (configuration not stated)	Tau fluor cs inconclusive, Tau fibril FP inconclusive, Tau fibril ThT inconclusive, FBPA coupling cs -34
O=C(O)c1ccccc1C=NNc1ccc([N+](=O)[O-])cn1	none (no result: Tau fluor cs, Tau fibril FP, Tau fibril ThT, FBPA coupling cs)
Cc1[nH]c2ccccc2c1/C=N/Nc1nc(Nc2ccccc2)nc(N2CCOCC2)n1	Tau fluor cs 22µM[quencher], Tau fibril FP inconclusive, Tau fibril ThT inconclusive
N#CC1=C2SCN(Cc3ccco3)CN2C(=O)CC1c1ccccc1F (configuration not stated)	Tau fibril FP inconclusive, Tau fibril ThT 18µM
CC(C)CNC(=O)NC(=O)COc1c(F)c(F)cc(F)c1F	Tau fluor cs 16µM[quencher], Tau fibril FP inconclusive, Tau fibril ThT inconclusive
O=C(CSc1nnc(Cc2csc(Nc3cccc(Cl)c3)n2)o1)N1CCc2ccccc21	Tau fluor cs 7.1µM[quencher], Tau fibril ThT inconclusive
COc1ccccc1CNc1nc(-c2ccco2)nn1S(=O)(=O)c1ccc(Cl)cc1	Tau fluor cs inconclusive (no result: FBPA coupling cs)
Cc1ccc(C(C)C)c(OCC(=O)NCC2(N3CCOCC3)CCCCC2)c1	Tau fibril ThT inconclusive (no result: FBPA coupling cs)
CCOC(=O)N1CCC(NC(=O)C2CCN(C(=O)N3CC(C)Oc4ccc(C)cc43)CC2)CC1 (configuration not stated)	none
Cc1ccc(CNC(=O)C2CCN(C(=O)N3CC(C)Oc4ccc(Cl)cc43)CC2)cc1 (configuration not stated)	Tau fluor cs inconclusive, Tau fibril ThT inconclusive (no result: FBPA coupling cs)
O=C(O)Cc1sc(N/N=C\c2ccccc2)nc1-c1ccccc1	Tau fluor cs inconclusive, Tau fibril FP inconclusive, Tau fibril ThT 10µM
CC1=NN(c2ccccc2)C(=O)/C1=C\C=C1\N(C)c2ccccc2C1(C)C	Tau fluor cs inconclusive, Tau fibril ThT 1.6µM
CCn1cc(S(=O)(=O)c2cc(C)cc(C)c2)c(=O)c2cc(F)c(N3CCCCC3)cc21	USP1 inh inconclusive (no result: FBPA coupling cs)
CN(C(=S)Nc1ccc(Oc2ccccc2)cc1)c1ccc(O)cc1	FBPA coupling cs -50
COc1ccccc1C(=O)NC(=S)NNC(=O)c1sc2ccccc2c1Cl	Tau fibril FP inconclusive
CC(=O)/C(=C/c1ccc(N(C)C)cc1)C(=O)c1ccccc1	Tau fluor cs inconclusive, Tau fibril ThT 18µM
CC(=O)Nc1ccc(C(=O)Nc2ccc(S(=O)(=O)N3CCOCC3)cc2)cc1	none (no result: Tau fluor cs, Tau fibril FP, Tau fibril ThT)
COc1ccccc1/C=C/C1=NC(=C\C=C/c2ccccc2)/C(=O)O1	Tau fibril ThT 11.2µM
COc1cc(C2Nc3cccc4cccc(c34)N2)ccc1OC(C)=O	Tau fluor cs inconclusive, Tau fibril ThT inconclusive
C=CCC(Nc1ccc(OC)cc1)(C(=O)OCC)c1ccccc1 (configuration not stated)	none (no result: USP1 inh)
O=C(O)c1cc(N/N=C/c2ccc(N3CCOCC3)s2)ccc1Cl	Tau fluor cs inconclusive, Tau fibril FP inconclusive, Tau fibril ThT 11µM
COc1cc(Nc2nc(SCc3cccc(Cl)c3)nc3ccccc23)cc(OC)c1	Tau fluor cs inconclusive, USP1 inh inconclusive, Tau fibril FP 7.9µM, Tau fibril ThT inconclusive (no result: FBPA coupling cs)
O=[N+]([O-])c1ccc(COc2cccc(CNc3ccc(F)cc3)c2)cc1	Tau fluor cs inconclusive, Tau fibril ThT inconclusive
Cc1ccc(NC(=O)CSc2ccccc2)cc1S(=O)(=O)N1CCCCC1	none (no result: Tau fluor cs, Tau fibril FP, Tau fibril ThT, FBPA coupling cs)
CCc1ccc(C2Sc3ccccc3NC3=C2C(=O)c2ccccc23)cc1 (configuration not stated)	Tau fluor cs 2.5µM[quencher], Tau fibril FP inconclusive, Tau fibril ThT inconclusive (no result: FBPA coupling cs)
O=C(Nc1ccc(N2CCN(c3ccc(C(F)(F)F)cn3)CC2)nc1)c1cccs1	Tau fluor cs inconclusive, Tau fibril ThT inconclusive
CC(=O)c1ccc(NC(=S)NC(C)c2ccc(Cl)cc2Cl)cc1 (configuration not stated)	Tau fluor cs 14.1µM[quencher], Tau fibril FP 31.6µM
COc1ccccc1C(=O)OCC(=O)NC1CCCC1	none (no result: Tau fluor cs, Tau fibril FP, Tau fibril ThT)
CN(C)c1ccc(N=C/C=C2/N(C)c3ccccc3C2(C)C)cc1	Tau fluor cs inconclusive, Tau fibril FP inconclusive, Tau fibril ThT 3.2µM
CCCCCCCC/C=C\CCCCCCCCOC[C@H](COP(=O)([O-])OCC[N+](C)(C)C)OC(C)=O	none (no result: USP1 inh)
COc1ccc2c(n1)Sc1nc3ccccc3nc1N2	Tau fluor cs 4µM[quencher], USP1 inh inconclusive, Tau fibril ThT 1µM
O=C(Cn1c(=O)n(Cc2ccco2)c(=O)c2ccc(C(=O)NC3CCCC3)cc21)Nc1ccc(F)cc1	Tau fluor cs inconclusive, Tau fibril FP 15.8µM, Tau fibril ThT inconclusive (no result: FBPA coupling cs)
COC(=O)c1ccc(C2Nc3cccc4cccc(c34)N2)cc1	Tau fluor cs 14.1µM[quencher], Tau fibril FP inconclusive, Tau fibril ThT 14.1µM
CCN1C(=O)/C(=C/C2=Cc3ccccc3OC2C)SC1=S (configuration not stated)	Tau fluor cs inconclusive, USP1 inh inconclusive, Tau fibril ThT 13µM
Cc1noc(C)c1CCC(=O)Nc1c(C(C)C)cccc1C(C)C	none (no result: Tau fluor cs, Tau fibril FP, Tau fibril ThT, FBPA coupling cs)
Cc1c(N=C2C=CC(=O)c3ccccc32)c(=O)n(-c2ccccc2)n1C	Tau fluor cs 4.5µM[quencher], USP1 inh 32µM, Tau fibril FP 7.9µM, Tau fibril ThT 2.2µM, FBPA coupling cs -52
O=C(O)c1ccc(N=c2oc3cc(O)ccc3cc2C(=O)NCc2ccccc2)cc1	USP1 inh inconclusive, Tau fibril ThT 28µM
O=C1C[C@@H](c2ccccc2Cl)N1S(=O)(=O)c1ccccc1[N+](=O)[O-]	none (no result: Tau fluor cs, USP1 inh, Tau fibril FP, Tau fibril ThT)
Cc1ccc(N2CSC3=C(C#N)C(c4cccs4)CC(=O)N3C2)cc1 (configuration not stated)	Tau fibril FP inconclusive, Tau fibril ThT inconclusive
CN(C)C=Nc1c(Br)cc(Br)c2nonc12	USP1 inh inconclusive, Tau fibril FP inconclusive, Tau fibril ThT inconclusive, FBPA coupling cs -43
O=C(Nc1ccccc1F)Nc1cccc2ccc(O)cc12	Tau fluor cs 14µM[quencher], Tau fibril FP inconclusive, Tau fibril ThT 16µM
CC(=O)c1ccc(NC(=O)C2CCN(c3nnc(C)c4c(C)n(-c5ccccc5)nc34)CC2)cc1	Tau fibril FP inconclusive (no result: FBPA coupling cs)
Cc1ccc(NC(=S)Nc2ccc(C(C)C)cc2)cc1S(=O)(=O)N1CCCCCC1	Tau fluor cs 7.9µM[quencher], Tau fibril FP 13µM
CC(=O)Nc1cccc(NC(=O)Cc2cccs2)c1	none (no result: Tau fluor cs, Tau fibril FP, Tau fibril ThT)
COc1cc(SC)ccc1C(=O)N1CCC(Cc2ccccc2)CC1	none (no result: Tau fluor cs, USP1 inh, Tau fibril FP, Tau fibril ThT)
